Target: Tumor necrosis factor receptor superfamily member 10B (Homo sapiens) (UniProt O14763)
Sequence (O14763 whole entry, looked up): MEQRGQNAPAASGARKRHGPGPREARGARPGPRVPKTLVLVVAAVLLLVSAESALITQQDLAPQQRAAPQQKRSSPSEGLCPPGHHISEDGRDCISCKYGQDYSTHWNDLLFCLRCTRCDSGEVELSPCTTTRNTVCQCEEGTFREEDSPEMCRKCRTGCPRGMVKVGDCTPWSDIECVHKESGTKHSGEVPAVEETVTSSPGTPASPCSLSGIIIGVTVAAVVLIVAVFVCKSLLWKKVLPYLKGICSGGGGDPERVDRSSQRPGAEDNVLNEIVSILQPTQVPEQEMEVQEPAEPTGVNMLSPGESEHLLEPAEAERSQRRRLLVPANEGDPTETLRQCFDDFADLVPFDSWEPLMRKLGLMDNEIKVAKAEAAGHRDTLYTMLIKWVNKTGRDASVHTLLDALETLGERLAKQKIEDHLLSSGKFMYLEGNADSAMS
Test: caspase-8 TRAIL sensitization, hit retest, confirmation, cell-based, NB7+caspase-8, with/without TRAIL, luminescence panel (AID 651596)
Conditions: NB7 neuroblastoma + caspase-8, TRAIL sensitization, luminescence viability, with TRAIL, mean of runs, at 10 µM, stronger effect = higher value; in the data active = activity above about 50%; inactive = the rest
Compound O=C(OCc1cccc(C(F)(F)F)c1)c1cc(S(=O)(=O)N2CCOCC2)ccc1F has an activity of 36.8%. With CC(=O)Oc1ccccc1/C=C/c1nc2ccccc2c(=O)o1 the activity was 83.7%. Work on c1ccc(CSc2ccc(-c3ccco3)nn2)cc1 yielded an activity of 57.6%. Compound CC(C)n1c(/C=C/c2ccccc2)nc2ccccc21 has an activity of 63.2%. With Cc1c(Cl)cccc1Nc1nc(N)nc(CSc2ncccn2)n1 the activity was 91.8%. For CC(C)Sc1cc(Cl)nc(NC(=O)Nc2ccccc2)n1, the activity was 98.4%. COc1cccc(C(=O)Nc2ccc(NC(=O)C(C)(C)C)cn2)c1 showed an activity of 79.7%. COc1cccc(N2C(N)=NC(N)=NC2(C)C)c1 showed an activity of 79.7%. Work on Cc1ccc(-c2nc(N/N=C/c3cccc([N+](=O)[O-])c3)c3ccccc3n2)cc1 yielded an activity of 70.8%. Compound O=C(Nc1nc2c(s1)CCCC2)c1cccs1 has an activity of 71.3%. O=C(/C=C/c1ccccc1Cl)Nc1cccc(O)c1 gave an activity of 61.3%. For O=C(/C=C/Nc1ccccc1C(F)(F)F)c1ccco1, the activity was 97.2%. Compound O=C(Cn1ncc(Cl)c(Cl)c1=O)NC(=O)NC1CCCCC1 has an activity of 99.3%. In the case of COc1ccc(C2C(C(=O)N3CCN(c4ccccc4F)CC3)c3ccccc3C(=O)N2C)cc1 (stereo not given), the activity is reported as 74.5%. In the case of O=C1C(=Cc2ccccc2Cl)CCc2ccccc21, the activity is reported as 62.3%. Oc1ccc(-c2cn3ccccc3n2)cc1 gave an activity of 45.3%. In the case of COc1ccccc1-c1nc(-c2ccccn2)no1, the activity is reported as 76.7%. Work on Cc1ccc(C(=O)Nc2ccc3nccnc3c2)cc1 yielded an activity of 77.5%. O=C(Nc1cccc(-n2cnnn2)c1)c1ccc(C(F)(F)F)cc1 showed an activity of 21.7%. O=c1oc2ccccc2cc1-c1csc(Nc2nc3c(F)cccc3s2)n1 showed an activity of 11.9%. Cc1cccc(Cn2ncc(Cl)c(Cl)c2=O)c1 showed an activity of 92.2%. With CC(c1ccco1)N(C(=O)COc1ccc(Cl)cc1Cl)c1ccccn1 (stereo not given) the activity was -4.47%. In the case of COc1cccc(C=Cc2nccc3ccccc23)c1OC, the activity is reported as 69.2%. O=C(C[C@H]1C[C@H](C(=O)N2CCCCC2)[C@@]2(CCc3ccccc3)c3[nH]c4ccc(Cl)cc4c3CCN2C1=O)NCCC1=CCCCC1 gave an activity of 46.3%. Work on O=C(Cn1ncc(Cl)c(Cl)c1=O)c1ccc(Cl)cc1 yielded an activity of 99.7%. O=C(CCl)Nc1cccc(Oc2ccccc2)c1 gave an activity of 97.7%. Cc1ccn(-c2ccc(NC(=O)c3cccs3)cc2)n1 showed an activity of 59.7%. COc1ccc(-c2cn3ccccc3n2)cc1 showed an activity of 88%. With COc1cccc(Cn2c(NCc3cccnc3)nc3c2c(=O)n(C)c(=O)n3C)c1 the activity was 79.5%. CC(OC(=O)c1cc(O)c2ccccc2c1O)C(=O)Nc1ccc(C(N)=O)cc1 (stereo not given) gave an activity of 49.5%. In the case of Cn1cnc([N+](=O)[O-])c1Sc1nc(N)nc2c1ncn2C1OC(CO)C(O)C1O (stereo not given), the activity is reported as 66.8%. Compound Fc1ccc(-c2nc(-c3cnccn3)no2)c(Cl)c1 has an activity of 59.1%. For COc1ccc(Nc2nc(N)nc(CCl)n2)cc1, the activity was 99.1%. With C/C(=N\NC(=O)c1ccc(Cl)cc1)c1cccs1 the activity was 80.1%. For CN1CCN(Cc2nc3ccccc3c(=O)n2Cc2nc(-c3ccc4ccccc4c3)cs2)CC1, the activity was 67.3%. In the case of COc1cccc2sc(N(C)c3ccccc3)nc12, the activity is reported as 58.3%. Compound C#Cc1ccc([C@H]2C=C(C(=O)Nc3ccccc3)O[C@@H](OCc3ccc(CO)cc3)C2)cc1 has an activity of 92%. COc1cc(OC)cc(C(=O)Nc2nc3ccccc3[nH]2)c1 gave an activity of 55%. Compound Cc1nc2ccc(-c3nc4cc(N)ccc4o3)cc2[nH]1 has an activity of 59.7%. Work on CCCc1ccc(C(=O)NC(=O)c2ccccc2O)cc1 yielded an activity of 78.6%.

System: not listed separately
Test: as above
Conditions: NB7 neuroblastoma + caspase-8, without TRAIL, luminescence viability, without TRAIL, mean of runs, at 10 µM
Compound O=C(OCc1cccc(C(F)(F)F)c1)c1cc(S(=O)(=O)N2CCOCC2)ccc1F has an activity of 21%. Compound CC(=O)Oc1ccccc1/C=C/c1nc2ccccc2c(=O)o1 has an activity of 84.8%. In the case of c1ccc(CSc2ccc(-c3ccco3)nn2)cc1, the activity is reported as 45.9%. With CC(C)n1c(/C=C/c2ccccc2)nc2ccccc21 the activity was 69.3%. For Cc1c(Cl)cccc1Nc1nc(N)nc(CSc2ncccn2)n1, the activity was 92.3%. With CC(C)Sc1cc(Cl)nc(NC(=O)Nc2ccccc2)n1 the activity was 99.7%. COc1cccc(C(=O)Nc2ccc(NC(=O)C(C)(C)C)cn2)c1 showed an activity of 83%. In the case of COc1cccc(N2C(N)=NC(N)=NC2(C)C)c1, the activity is reported as 85%. Cc1ccc(-c2nc(N/N=C/c3cccc([N+](=O)[O-])c3)c3ccccc3n2)cc1 showed an activity of 63.5%. For O=C(Nc1nc2c(s1)CCCC2)c1cccs1, the activity was 82.1%. Compound O=C(/C=C/c1ccccc1Cl)Nc1cccc(O)c1 has an activity of 42.2%. Work on O=C(/C=C/Nc1ccccc1C(F)(F)F)c1ccco1 yielded an activity of 99.3%. O=C(Cn1ncc(Cl)c(Cl)c1=O)NC(=O)NC1CCCCC1 showed an activity of 99.3%. Compound COc1ccc(C2C(C(=O)N3CCN(c4ccccc4F)CC3)c3ccccc3C(=O)N2C)cc1 (stereo not given) has an activity of 59%. Work on O=C1C(=Cc2ccccc2Cl)CCc2ccccc21 yielded an activity of 51.9%. Oc1ccc(-c2cn3ccccc3n2)cc1 gave an activity of 45.5%. COc1ccccc1-c1nc(-c2ccccn2)no1 gave an activity of 72.7%. For Cc1ccc(C(=O)Nc2ccc3nccnc3c2)cc1, the activity was 74.8%. Work on O=C(Nc1cccc(-n2cnnn2)c1)c1ccc(C(F)(F)F)cc1 yielded an activity of 10.3%. O=c1oc2ccccc2cc1-c1csc(Nc2nc3c(F)cccc3s2)n1 gave an activity of 5.5%. In the case of Cc1cccc(Cn2ncc(Cl)c(Cl)c2=O)c1, the activity is reported as 98.9%. CC(c1ccco1)N(C(=O)COc1ccc(Cl)cc1Cl)c1ccccn1 (stereo not given) showed an activity of 10.2%. COc1cccc(C=Cc2nccc3ccccc23)c1OC showed an activity of 67.1%. O=C(C[C@H]1C[C@H](C(=O)N2CCCCC2)[C@@]2(CCc3ccccc3)c3[nH]c4ccc(Cl)cc4c3CCN2C1=O)NCCC1=CCCCC1 showed an activity of 86.7%. In the case of O=C(Cn1ncc(Cl)c(Cl)c1=O)c1ccc(Cl)cc1, the activity is reported as 99.6%. Work on O=C(CCl)Nc1cccc(Oc2ccccc2)c1 yielded an activity of 97.7%. Compound Cc1ccn(-c2ccc(NC(=O)c3cccs3)cc2)n1 has an activity of 65.7%. In the case of COc1ccc(-c2cn3ccccc3n2)cc1, the activity is reported as 87.1%. In the case of COc1cccc(Cn2c(NCc3cccnc3)nc3c2c(=O)n(C)c(=O)n3C)c1, the activity is reported as 84.7%. For CC(OC(=O)c1cc(O)c2ccccc2c1O)C(=O)Nc1ccc(C(N)=O)cc1 (stereo not given), the activity was 49.2%. Cn1cnc([N+](=O)[O-])c1Sc1nc(N)nc2c1ncn2C1OC(CO)C(O)C1O (stereo not given) showed an activity of 75.4%. Fc1ccc(-c2nc(-c3cnccn3)no2)c(Cl)c1 showed an activity of 58.1%. With COc1ccc(Nc2nc(N)nc(CCl)n2)cc1 the activity was 98.3%. In the case of C/C(=N\NC(=O)c1ccc(Cl)cc1)c1cccs1, the activity is reported as 81.4%. With CN1CCN(Cc2nc3ccccc3c(=O)n2Cc2nc(-c3ccc4ccccc4c3)cs2)CC1 the activity was 91.5%. For COc1cccc2sc(N(C)c3ccccc3)nc12, the activity was 61.2%. With C#Cc1ccc([C@H]2C=C(C(=O)Nc3ccccc3)O[C@@H](OCc3ccc(CO)cc3)C2)cc1 the activity was 93.4%. In the case of COc1cc(OC)cc(C(=O)Nc2nc3ccccc3[nH]2)c1, the activity is reported as 56.8%. Compound Cc1nc2ccc(-c3nc4cc(N)ccc4o3)cc2[nH]1 has an activity of 57.4%. For CCCc1ccc(C(=O)NC(=O)c2ccccc2O)cc1, the activity was 75.5%.

Reference: PubChem BioAssay
